Reference: PubChem BioAssay (NCATS)
Results filed as inconclusive are left out. A call without a number means that no potency is given here. Active and inactive are the calls of the source. Calls follow the shape of the full dose curve.

The molecules below were run against Nucleoprotein (Lymphocytic choriomeningitis virus (strain Armstrong)) (UniProt P09992) (assay: qHTS for Inhibitors of the Functional Ribonucleoprotein Complex (vRNP) of Lymphocytic Choriomeningitis Arenaviruses (LCMV): LCMV Primary Screen - GLuc reporter signal (AID 1347086; also: nearly all actives have a fitted effect of over 70% in size)). Conditions: LCMV minigenome vRNP cell assay, Gaussia luciferase reporter; series mostly up to 57.5 µM.
Sequence of Nucleoprotein (Lymphocytic choriomeningitis virus (strain Armstrong)) (P09992 whole entry, looked up): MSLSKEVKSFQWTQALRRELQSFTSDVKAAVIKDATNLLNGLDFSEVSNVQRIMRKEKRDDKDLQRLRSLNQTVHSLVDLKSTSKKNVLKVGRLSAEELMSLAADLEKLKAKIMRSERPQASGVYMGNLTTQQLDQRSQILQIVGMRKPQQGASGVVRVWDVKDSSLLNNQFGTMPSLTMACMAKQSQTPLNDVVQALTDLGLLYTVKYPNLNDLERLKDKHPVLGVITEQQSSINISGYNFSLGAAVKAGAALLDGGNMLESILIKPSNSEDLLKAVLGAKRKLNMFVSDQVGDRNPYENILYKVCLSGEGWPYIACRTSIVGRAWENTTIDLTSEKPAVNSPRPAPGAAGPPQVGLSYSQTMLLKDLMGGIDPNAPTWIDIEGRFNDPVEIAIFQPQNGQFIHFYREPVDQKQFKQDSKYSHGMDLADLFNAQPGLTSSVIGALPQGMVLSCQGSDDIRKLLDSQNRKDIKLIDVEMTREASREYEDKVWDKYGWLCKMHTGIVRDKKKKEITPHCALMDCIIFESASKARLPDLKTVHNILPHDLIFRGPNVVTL
`Nc1ccc(-c2nc3ccc(-c4nc5ccc(N)cc5[nH]4)cc3[nH]2)cc1` was tested, and the Potency was “inactive”.
`O=C1C2C=CC=CC2=NC(=S)N1CCN1CCC(=C(c2ccc(F)cc2)c2ccc(F)cc2)CC1` (centres undefined) was tested, and the Potency was “inactive”.
`CC(=O)[C@H]1CCC2C3CC=C4C[C@@H](OS(=O)(=O)O)CC[C@]4(C)C3CC[C@@]21C` (some centres undefined) was tested, and the Potency was “inactive”.
`CCCCCCCCCCCCCCCCCCNC(=O)OCC(COP(=O)([O-])OCC[n+]1ccsc1)OC` (centres undefined) was tested, and the Potency was “inactive”.
In the case of `COc1ccc(-c2ccc(N)[n+](CCCC(=O)O)n2)cc1`, the Potency is reported as “inactive”.
In the case of `COc1cccc(OC)c1OCCNCC1COc2ccccc2O1` (centres undefined), the Potency is reported as “inactive”.
With `O=C(O)[C@@H]1C[C@H](C(=O)O)N1` the Potency was “inactive”.
In the case of `CCCOC(=O)c1c(-c2ccccc2)nc(CC)c(C(=O)SCC)c1CCC`, the Potency is reported as “inactive”.
With `Cc1cccc(C)c1OCC(N)C(C)C` (centres undefined) the Potency was “inactive”.
With `CC1(C)CCC2=C(O1)c1ccccc1C(=O)C2=O` the Potency was “inactive”.
`c1ccc(-c2ccccn2)nc1` was tested, and the Potency was “inactive”.
In the case of `CC(C)(C)c1onc(OCP(=O)(O)O)c1CC(N)C(=O)O` (centres undefined), the Potency is reported as “inactive”.
For `Cc1ccc(C(=O)O[C@H](C(=O)O)[C@@H](OC(=O)c2ccc(C)cc2)C(=O)O)cc1` (tested in a mixture with another compound), the Potency was “inactive”.
For `CC1CN(S(=O)(=O)c2cccc3cnccc23)CCN1` (centres undefined), the Potency was “inactive”.
`NC(=O)c1ccccc1` was tested, and the Potency was “inactive”.
With `O=c1onc2n1-c1cc(Br)ccc1OC2` the Potency was “inactive”.
For `N#C/C(=C\c1ccc(O)c(O)c1)C(=O)Nc1ccccc1`, the Potency was “inactive”.
In the case of `O=C1O/C(=C/Br)CCC1c1cccc2ccccc12` (centres undefined), the Potency is reported as “inactive”.
`N[C@@H](Cc1cnc[nH]1)C(=O)O` was tested, and the Potency was “inactive”.
